Only some compounds are listed: those with a hit (about 12% of all), similar ones and a draw of the others.
BAZ2B inh: BAZ2B (human) inhibition; AlphaScreen BAZ2B-H3K14Ac peptide displacement; Potency, µM (top dose mostly 114 µM), most hits filed as inhibitors; 360,000 tested, 4.4% active; Q9UIF8; AID 504333; further: nearly all actives have a fitted effect of over 60% in size
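AlphaScreen displacement of biotin-H3(5-23)K14Ac peptide (50 nM final) from BAZ2B (50 nM final) in PBS pH 7.4, 0.01% Tween-20; complex preformed 30 min RT, then compounds (top 110 uM) 30 min RT, beads 20 min dark.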
JMJD2A Tudor inh: inhibitors of human JMJD2A Tudor domain. O75164. 390,000 tested, 4.4% active. AID 504339. AlphaScreen JMJD2A-Tudor / H3K4me3 peptide binding. Potency, µM (titrated, usually from 114 µM), hits mostly inhibitors; further: nearly all actives have a fitted effect of over 50% in size
Target sequence (O75164 whole entry, looked up, the tested form may be a part): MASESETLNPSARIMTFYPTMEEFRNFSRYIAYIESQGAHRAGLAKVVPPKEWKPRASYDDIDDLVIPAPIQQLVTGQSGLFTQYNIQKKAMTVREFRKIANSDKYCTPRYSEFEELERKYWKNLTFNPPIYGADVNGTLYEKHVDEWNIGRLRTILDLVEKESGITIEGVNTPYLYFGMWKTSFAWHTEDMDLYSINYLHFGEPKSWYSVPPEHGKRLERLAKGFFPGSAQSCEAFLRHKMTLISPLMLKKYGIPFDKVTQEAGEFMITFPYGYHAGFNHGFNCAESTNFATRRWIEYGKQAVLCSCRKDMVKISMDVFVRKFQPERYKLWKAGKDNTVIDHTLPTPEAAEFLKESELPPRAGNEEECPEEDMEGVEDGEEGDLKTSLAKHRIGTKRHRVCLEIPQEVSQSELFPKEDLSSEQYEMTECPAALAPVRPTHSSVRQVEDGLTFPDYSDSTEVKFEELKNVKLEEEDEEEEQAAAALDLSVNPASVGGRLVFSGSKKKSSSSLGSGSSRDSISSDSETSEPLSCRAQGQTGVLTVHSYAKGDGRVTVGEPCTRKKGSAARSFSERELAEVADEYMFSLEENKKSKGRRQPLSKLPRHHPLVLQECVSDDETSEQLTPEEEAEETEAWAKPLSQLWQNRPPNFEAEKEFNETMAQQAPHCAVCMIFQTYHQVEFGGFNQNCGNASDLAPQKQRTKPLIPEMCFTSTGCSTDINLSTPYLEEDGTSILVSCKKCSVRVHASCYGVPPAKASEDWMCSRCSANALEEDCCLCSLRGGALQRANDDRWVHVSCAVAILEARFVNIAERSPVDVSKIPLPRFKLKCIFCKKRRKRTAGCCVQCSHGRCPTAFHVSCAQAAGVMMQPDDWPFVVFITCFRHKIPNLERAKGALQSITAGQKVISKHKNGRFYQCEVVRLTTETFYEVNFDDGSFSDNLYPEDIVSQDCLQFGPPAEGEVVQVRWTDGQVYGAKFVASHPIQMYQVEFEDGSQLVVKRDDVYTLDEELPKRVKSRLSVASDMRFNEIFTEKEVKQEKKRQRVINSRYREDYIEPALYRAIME
G9a block: inhibitors of human histone lysine methyltransferase G9a. G9a H3K9 monomethylation, AlphaScreen, 2 h. Q96KQ7. Potency, µM (top dose mostly 102 µM), most hits filed as inhibitors. 350,000 tested, 8.8% active; further: nearly all actives have a fitted effect of over 75% in size
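G9a (20 nM) was preincubated 15 min with compound, then reacted 2 h at room temperature with 500 nM biotin-H3K9 peptide and 20 µM SAM. Monomethyl-H3K9 detected by AlphaScreen using anti-H3K9me1 antibody.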
Sfp PPTase inh: inhibitors of Bacillus subtilis Sfp phosphopantetheinyl transferase | Q9F4F7 | Biochemical Sfp PPTase activity, qHTS | Potency, µM, usual class: inhibitors | 310,000 tested, 3.5% active;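 further: the enzyme is Sfp with the accession as filed and its product quenches rhodamine fluorescence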
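Sfp 15 nM + cpd, 15 min RT; start w/ rhodamine-CoA 5 uM, BHQ-2-YbbR 12.5 uM (final); 50 mM Hepes pH 7.6, 10 mM MgCl2, 0.01% NP-40, 0.01% BSA; read 525/598 nm at 0 and 30 min.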
HP1b chromo inh: inhibitors of HP1-beta chromodomain binding to methylated histone tails. P83916. AlphaScreen HP1-beta / biotin-H3K9me3 peptide binding. Potency, µM (top dose mostly 114 µM), usual class: inhibitors. 390,000 tested, 0.56% active; further: nearly all actives have a fitted effect of over 70% in size
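HP1-beta protein (50 nM final) preincubated 30 min at room temperature with biotinylated H3(1-18)K9me3 peptide (50 nM) in PBS pH 7.4, 0.01% Tween-20, then compound added for 30 min. AlphaScreen streptavidin donor/nickel chelate acceptor beads (10 ug/mL final), 30 min dark, luminescence read.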
PLK1 PBD inh: PLK1 (human) polo-box domain binding inhibition | Potency, µM, hits mostly inhibitors | Plk1 PBD binding of FITC phosphopeptide, fluorescence polarization | P53350 | 360,000 tested, 2.8% active | AID 720504; further: series mostly up to about 57 µM; nearly all actives have a fitted effect of over 65% in size
Hits are given with their value; - = inactive; ? = inconclusive; . = no result given; ! = not active in a repeat; [ ] = another dose, or the depositor's remark. The call rests on the fitted dose curve; in most records, active means well fitted curve in the direction sought with a large enough effect; inconclusive means small, poorly fitted or top-dose-only effect, or another doubt; inactive means no such curve, though single readings can be large; an effect the other way counts as inactive or inconclusive.

SMILES	BAZ2B inh	JMJD2A Tudor inh	G9a block	Sfp PPTase inh	HP1b chromo inh	PLK1 PBD inh
COc1ccc(OC)c(/C=C2\Oc3cc(OCC(=O)N4CCC(C(=O)O)CC4)ccc3C2=O)c1	-	-	-[12.7 µM]	16µM	-	-
O=C(CSc1ncc(S(=O)(=O)c2ccc(Br)cc2)c(=O)[nH]1)NCc1ccc(Cl)cc1	-	-	-	.	-	.
CC(=O)Oc1c(C)c(=O)n(C)c2ccccc12	-	-	-	-	-	-
CC(Sc1nc2ccccc2c(=O)n1CC1CCCO1)C(=O)Nc1ccc(S(N)(=O)=O)cc1 (stereo not given)	-	-	-	.	-	-
COc1cc(N(C)C)ccc1C=c1c2ccccc2n2c1cc(-c1ccccc1)[n+]2C	.	18µM	.	.	?	?
CCOc1cc(/C=N/O)ccc1OCc1ccc([N+](=O)[O-])cc1	-	-	-	-	?	24µM
CC(=O)Nc1ncc2c(n1)CC(c1ccco1)CC2=O (stereo not given)	-	-	-	-	-	-
CC(C)N1CCC(=NNC(=O)c2cccs2)CC1	-	-	-	-	-	-
CC(C)(C)OC(=O)N/N=C\c1cccnc1	-	-[11.4 µM]	1.3µM	-	-	-
COc1ccc(-c2ccc(C3C4C=CCC(C)C4C(=O)N3Cc3ccccc3)c(F)c2)cc1 (stereo not given)	.	-	.	?	-	.
COC(=O)c1ccc(CNC(=O)C2CCC(=O)N(CCc3ccccn3)C2)cc1 (stereo not given)	.	.	.	.	.	-
COc1ccccc1C1C(C(=O)c2cc3ccccc3o2)=C(O)C(=O)N1CCN1CCOCC1 (stereo not given)	?	89µM	8.9µM	-	-	?
COc1ccc(-c2nnc(SCC(=O)NCc3ccco3)o2)cc1	-	-	?	-	-	-
COc1ccccc1C(=O)Nc1ccc2c(c1)nc1n2CCN(Cc2ccccc2)C1	-	-	15.8µM	-	-	-
CCOC(=O)C1(C)C=C(Nc2ccc(Br)cc2)C(=O)N1c1ccccc1 (stereo not given)	-	-	?	.	-	.
O=[N+]([O-])c1ccc(N/N=C/c2cccc(O)c2)cc1	?	-	-[2.33 µM]	-	-	-
CC(C)CCNC(=O)C(=O)NCC1OCCCN1S(=O)(=O)c1cccs1 (stereo not given)	-	-	-	-	-	-
CCOC(=O)C1CCCN(C(=O)CCc2nnc(-c3ccc(C(C)=O)s3)o2)C1 (stereo not given)	-	-	35µM	-	-	-
Cc1ccc2oc(Nc3nc(C)c(C)c(C)n3)nc2c1	-	-	-	-	-	-
COc1ccc(-c2csc(NC(=O)CSc3n[nH]c(C)n3)n2)cc1	-	-	-	-	-	-
O=C(Nc1nnc(Cc2ccccc2)s1)C1CCN(C(=O)c2ccco2)CC1	-	-	10µM	50µM	?	27µM
Cc1noc(C)c1C(=O)N1CCC[C@@]2(CCN(C(=O)NC(C)C)C2)C1	.	.	-[12.7 µM]	-	.	.
CCC(=O)Nc1ccc(Nc2ccccc2)cc1	-	-	50.1µM	-	-	-
COc1ccc(CNc2oc(COc3ccc(Cl)cc3)nc2C#N)cc1	?	?	?	-	?	-
CCOC(=O)c1c(NC(=O)c2cc(-c3ccc(Cl)cc3)on2)sc(C)c1C	-	-	8.91µM	.	-	.
SMILES	BAZ2B inh	JMJD2A Tudor inh	G9a block	Sfp PPTase inh	HP1b chromo inh	PLK1 PBD inh
COc1ccc(-n2nc(C(=O)N3CCN(c4ccccc4OC)CC3)c3c4ccccc4n(C)c3c2=O)cc1	.	-	-	.	-	.
Cc1ncc(CN2CCC(n3nccc3NC(=O)c3ccccc3)CC2)s1	-	-	-	-	-	-
Cc1ccc(OCC(=O)N/N=C/c2ccccc2)c([N+](=O)[O-])c1	-	-	-	-	-	-
Cc1ccc(-n2c(=O)c3oc4ccccc4c3n(CC(=O)Nc3ccccc3)c2=O)cc1C	-	-	-	.	-	.
CCCOc1ccc2nc(C)c(CCC)c(SC(=N)N)c2c1	?	?	39.8µM	?	-	-
CCN1CCN(C(=O)Cn2ncc3c([nH]c4ccccc43)c2=O)CC1	-	-	-	-	-	-
N#Cc1cccc2c1-c1ccccc1/C2=N/NC(N)=S	?	?	89µM	-	-	-
CCOc1ccc(C(=O)COC(=O)c2cccc(-n3cnnn3)c2)cc1	-	-	-	-	-	-
Cc1ccc(NC(=O)CNCc2cccs2)cc1Br	40µM	1.3µM	18µM	-	50µM	-
COc1ccc(-c2nc(CSCC(=O)N3CCc4ccccc4C3)c(C)o2)cc1OC	-	?	35µM	-	-	?
CN1CCc2nc3ccccc3c(C(=O)OCC(=O)N(CCC#N)c3ccccc3)c2C1	?	-	22µM	-	-	-
CCOc1cccc(C2c3c(oc4ccccc4c3=O)C(=O)N2c2nc(C)c(C(=O)OC)s2)c1 (stereo not given)	?	-	-	.	-	.

High-throughput results: PubChem, National Center for Advancing Translational Sciences (NCATS)
